Source: PubChem BioAssay AID1159580 (chemical genetic matrix, 2015)
About 2,000 (36%) of roughly 5,500 compounds were called active. Not shown: some 18% with an inconclusive outcome. Cut-off read from the data, not from the text of the source: active = normalized growth mostly below about 0.91 (no sharp cut-off); inconclusive = no clear call, values can overlap the other calls; inactive = mostly above about 0.92. The list shows a part of the results.

Assay: chemical genetic growth profiling, strain panel (AID 1159580);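 note: tested at 20 µM; growth read once vehicle control cultures reached saturation at 30 °C; 1 = growth at the plate median or of vehicle wells; lower values mean less growth of the strain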
Settings: growth OD

Measured: normalized growth

Cc1ccc(C(C)C)cc2c(C)ccc1-2
inactive: S. cerevisiae deletion strains, locus YJR043C, strain POL32, active compounds read low 0.977 | S. cerevisiae deletion strains, locus YJR066W, strain TOR1, active compounds read low 0.925 | S. cerevisiae deletion strains, locus YKL009W, strain mrt4, active compounds read low 1.04 | S. cerevisiae deletion strains, locus YKL068W, active compounds read low 1 | S. cerevisiae deletion strains, locus YKL085W, strain MDH1 (second series), active compounds read low 1 | S. cerevisiae deletion strains, locus YKL085W, strain MDH1, active compounds read low 1 | S. cerevisiae deletion strains, locus YKL160W, strain elf1, active compounds read low 0.989 | S. cerevisiae deletion strains, locus YKL190W, strain CNB1, active compounds read low 0.986 | S. cerevisiae deletion strains, locus YKR001C, strain vps1, active compounds read low 1 | S. cerevisiae deletion strains, locus YKR026C, strain gcn3, active compounds read low 1 | S. cerevisiae deletion strains, locus YKR091W, strain srl3, active compounds read low 1 | S. cerevisiae deletion strains, locus YLL001W, strain dnm1, active compounds read low 0.976 | S. cerevisiae deletion strains, locus YLL026W, active compounds read low 0.998 | S. cerevisiae deletion strains, locus YLL041C, strain sdh2, active compounds read low 1.01 | S. cerevisiae deletion strains, locus YLR027C, strain aat2, active compounds read low 0.991 | S. cerevisiae deletion strains, locus YLR039C, strain RIC1, active compounds read low 0.92 | S. cerevisiae deletion strains, locus YLR058C, strain SHM2, active compounds read low 1 | S. cerevisiae deletion strains, locus YLR102C, strain apc9, active compounds read low 1.02 | S. cerevisiae deletion strains, locus YLR113W, strain HOG1, active compounds read low 1.03 | S. cerevisiae deletion strains, locus YLR221C, strain rsa3, active compounds read low 1.02 | S. cerevisiae deletion strains, locus YLR258W, strain gsy2, active compounds read low 0.999 | S. cerevisiae deletion strains, locus YLR262C, strain YPT6 (second series), active compounds read low 1.01 | S. cerevisiae deletion strains, locus YLR262C, strain YPT6, active compounds read low 0.909 | S. cerevisiae deletion strains, locus YLR268W, strain sec22, active compounds read low 1.01 | S. cerevisiae deletion strains, locus YLR320W, strain mms22, active compounds read low 1.01 | S. cerevisiae deletion strains, locus YLR330W, strain CHS5, active compounds read low 1 | S. cerevisiae deletion strains, locus YLR342W, strain FKS1 (second series), active compounds read low 0.944 | S. cerevisiae deletion strains, locus YLR342W, strain FKS1, active compounds read low 1.03 | S. cerevisiae deletion strains, locus YLR357W, strain rsc2, active compounds read low 0.982 | S. cerevisiae deletion strains, locus YLR370C, strain arc18, active compounds read low 0.995 | S. cerevisiae deletion strains, locus YLR371W, strain rom2, active compounds read low 1 | S. cerevisiae deletion strains, locus YLR384C, strain iki3, active compounds read low 0.997 | S. cerevisiae deletion strains, locus YLR418C, strain cdc73, active compounds read low 0.962 | S. cerevisiae deletion strains, locus YML016C, strain PPZ1, active compounds read low 1 | S. cerevisiae deletion strains, locus YML032C, strain rad52, active compounds read low 1.03 | S. cerevisiae deletion strains, locus YML120C, strain ndi1, active compounds read low 1 | S. cerevisiae deletion strains, locus YML124C, strain tub3, active compounds read low 1.02 | S. cerevisiae deletion strains, locus YMR058W, strain fet3, active compounds read low 1.01 | S. cerevisiae deletion strains, locus YMR078C, strain ctf18, active compounds read low 1.02 | S. cerevisiae deletion strains, locus YMR125W, strain sto1, active compounds read low 1 | S. cerevisiae deletion strains, locus YMR129W, active compounds read low 1.01 | S. cerevisiae deletion strains, locus YMR205C, strain PFK2, active compounds read low 0.981 | S. cerevisiae deletion strains, locus YMR223W, strain ubp8, active compounds read low 1.02 | S. cerevisiae deletion strains, locus YMR231W, strain pep5, active compounds read low 0.978 | S. cerevisiae deletion strains, locus YMR263W, strain SAP30, active compounds read low 0.993 | S. cerevisiae deletion strains, locus YMR307W, strain GAS1, active compounds read low 0.914 | S. cerevisiae deletion strains, locus YNL067W, strain RPL9B, active compounds read low 0.993 | S. cerevisiae deletion strains, locus YNL071W, strain lat1, active compounds read low 0.991 | S. cerevisiae deletion strains, locus YNL183C, strain NPR1, active compounds read low 0.981 | S. cerevisiae deletion strains, locus YNL209W, strain ssb2, active compounds read low 1.01 | S. cerevisiae deletion strains, locus YNL233W, strain BNI4, active compounds read low 0.989 | S. cerevisiae deletion strains, locus YNL248C, strain rpa49, active compounds read low 1.02 | S. cerevisiae deletion strains, locus YNL250W, strain rad50, active compounds read low 1.05 | S. cerevisiae deletion strains, locus YNL271C, strain bni1, active compounds read low 1.03 | S. cerevisiae deletion strains, locus YNL298W, strain CLA4, active compounds read low 1.02 | S. cerevisiae deletion strains, locus YNL307C, strain MCK1, active compounds read low 0.995 | S. cerevisiae deletion strains, locus YNL322C, strain KRE1 (second series), active compounds read low 0.994 | S. cerevisiae deletion strains, locus YNR049C, strain mso1, active compounds read low 1 | S. cerevisiae deletion strains, locus YNR052C, strain pop2, active compounds read low 1.02 | S. cerevisiae deletion strains, locus YOL006C, strain TOP1, active compounds read low 1.02 | S. cerevisiae deletion strains, locus YOL012C, strain htz1 0.644 | S. cerevisiae deletion strains, locus YOL147C, strain pex11, active compounds read low 1.03 | S. cerevisiae deletion strains, locus YOR001W, strain rrp6, active compounds read low 1.04 | S. cerevisiae deletion strains, locus YOR061W, strain CKA2, active compounds read low 1.01 | S. cerevisiae deletion strains, locus YOR069W, strain VPS5, active compounds read low 1 | S. cerevisiae deletion strains, locus YOR070C, strain gyp1, active compounds read low 0.994 | S. cerevisiae deletion strains, locus YOR080W, strain dia2, active compounds read low 1.01 | S. cerevisiae deletion strains, locus YOR083W, strain WHI5, active compounds read low 0.987 | S. cerevisiae deletion strains, locus YOR106W, strain vam3, active compounds read low 1.01 | S. cerevisiae deletion strains, locus YOR136W, strain idh2, active compounds read low 1.03 | S. cerevisiae deletion strains, locus YOR144C, strain elg1, active compounds read low 1.02 | S. cerevisiae deletion strains, locus YOR184W, strain ser1, active compounds read low 0.991 | S. cerevisiae deletion strains, locus YOR231W, strain MKK1, active compounds read low 0.984 | S. cerevisiae deletion strains, locus YOR265W, strain rbl2, active compounds read low 0.992 | S. cerevisiae deletion strains, locus YOR270C, strain vph1, active compounds read low 1.1 | S. cerevisiae deletion strains, locus YOR290C, strain snf2, active compounds read low 0.98 | S. cerevisiae deletion strains, locus YOR316C, strain cot1, active compounds read low 1.02 | S. cerevisiae deletion strains, locus YPL051W, strain arl3, active compounds read low 0.984 | S. cerevisiae deletion strains, locus YPL078C, strain atp4, active compounds read low 0.979 | S. cerevisiae deletion strains, locus YPL106C, strain sse1, active compounds read low 0.997 | S. cerevisiae deletion strains, locus YPL240C, strain hsp82, active compounds read low 0.999 | S. cerevisiae deletion strains, locus YPL241C, strain CIN2, active compounds read low 1 | S. cerevisiae deletion strains, locus YPL256C, strain CLN2, active compounds read low 0.98 | S. cerevisiae deletion strains, locus YPR119W, strain clb2, active compounds read low 1.02 | S. cerevisiae deletion strains, locus YPR141C, strain kar3, active compounds read low 1.01 | S. cerevisiae deletion strains, locus YPR163C, strain tif3, active compounds read low 1.04 | S. cerevisiae deletion strains, locus YPR167C, strain met16, active compounds read low 1.02 | S. cerevisiae deletion strains, strain wtn01, active compounds read low 1.04 | S. cerevisiae strains, strain wild type, active compounds read low 0.995
